The values that follow come from PubChem BioAssay (EPA / NIEHS).

Inconclusive results are not listed. Calls of active or inactive are those of the source. Rule for the calls, unless noted: active = hit-call score of the fitted dose curve at least 0.9, where 1 is the maximum; inconclusive = response in the unintended direction; inactive = score below 0.9.

Read-out in experiment [1]: Cytochrome P450 2B6 (Homo sapiens) (UniProt P20813)
The experiment is described as follows: CLD_CYP2B6_48hr: CellzDirect (CLD) Gene Expression Assay for xenobiotic metabolism (CYP2B6) at 48 hours (AID 2283699).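 Note: actives raise transcript level above DMSO so potency reflects induction.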 Put shortly:
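CYP2B6 transcript induction, read by quantitative nuclease protection (S1 digestion, chemiluminescent detection) 48 h after dosing, is fitted upward against 0.2% DMSO. Cultured human liver primary cells, two donor preparations, received fresh chemical daily over multiple concentrations.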

Read-out in experiment [2]: Cytochrome P450 2C9 (Homo sapiens) (UniProt P11712)
The experiment can be described thus: CLD_CYP2C9_48hr: CellzDirect (CLD) Gene Expression Assay for xenobiotic metabolism (CYP2C9) at 48 hours (AID 2283701; active = hit-call score of the fitted dose curve at least 0.9, where 1 is the maximum; inactive = score below 0.9). Put shortly:
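mRNA level measured by quantitative nuclease protection (S1 digestion, chemiluminescent detection) in lysates of human primary hepatocytes exposed 48 h with daily re-dosing. Induction fitted positively versus 0.2% DMSO; morphology-based cytotoxicity flagged yes/no.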

Read-out in experiment [3]: xenobiotic metabolism (CYP1A2), CYP1A2 (gene 1544)
The experiment can be described thus: CLD_CYP1A2_48hr: CellzDirect (CLD) Gene Expression Assay for xenobiotic metabolism (CYP1A2) at 48 hours (AID 2283703). Put shortly:
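Cytotoxicity was flagged yes/no from morphology, while CYP1A2 transcript induction was detected by qNPA chemiluminescence after a 48-hour exposure. Human primary hepatocyte cultures from separate donors received fresh dosing solutions daily over two days, with 0.2% DMSO as vehicle and baseline.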

Read-out in experiment [4]: xenobiotic metabolism (CYP1A1), CYP1A1 (gene 1543)
The experiment can be described thus: CLD_CYP1A1_48hr: CellzDirect (CLD) Gene Expression Assay for xenobiotic metabolism (CYP1A1) at 48 hours (AID 2283705). Put shortly: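 CYP1A1 transcript measured by quantitative nuclease protection (chemiluminescent) 48 h after two daily treatments of human hepatocyte cultures, versus 0.2% DMSO. Morphology-based cytotoxicity flags accompany data; two donor preparations used.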

Read-out in experiment [5]: glucuronosyltransferase (UGT1A1), UGT1A1 (gene 54658)
The experiment is described as follows: CLD_UGT1A1_48hr: CellzDirect (CLD) Gene Expression Assay for glucuronosyltransferase (UGT1A1) at 48 hours (AID 2283709).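 Note: actives increase expression relative to DMSO so potency refers to induction.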 Put shortly: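 Quantitative nuclease protection assay (chemiluminescent) for UGT1A1 mRNA at 48 h in human hepatocyte cultures from two donors, redosed daily with fresh solutions. Induction fitted relative to 0.2% DMSO; phase-contrast morphology annotated cytotoxicity.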

Read-out in experiment [6]: sulfotransferase (SULT2A), SULT2A1 (gene 6822)
The experiment can be described thus: CLD_SULT2A_48hr: CellzDirect (CLD) Gene Expression Assay for sulfotransferase (SULT2A) at 48 hours (AID 2283710).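 Note: hits raise SULT2A1 transcript above the 0.2% DMSO vehicle baseline.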 Put shortly:
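SULT2A1 transcript measured by qNPA chemiluminescence in human primary hepatocyte cultures after 48 h, with fresh dosing solutions on two consecutive days; gain-of-signal fitting against 0.2% DMSO vehicle; cytotoxicity annotated from phase-contrast morphology.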

The nature of experiment [7]: STM_H9_OrnithineISnorm_perc: Stemina devTOX quickPredict H9 human embryonic stem cell (hESC)-based Assay for Ornithine (ORN) Metabolite Biomarker, Normalized (AID 2283712; active = hit-call score of the fitted dose curve at least 0.9, where 1 is the maximum; inactive = score below 0.9;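 note: ornithine released into spent medium during last day measured by mass spectrometry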). Put shortly: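 UPLC-HRMS readout: endogenous ornithine EIC area / 13C-ORN internal standard, then % of 0.1% DMSO median. H9 hESCs (pluripotent), 72h exposure, re-dosed with fresh media q24h; last 24-h spent media, deproteinized in 40% acetonitrile.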

A short description of experiment [8]: STM_H9_CystineISnorm_perc: Stemina devTOX quickPredict H9 human embryonic stem cell (hESC)-based Assay for Cystine (CYSS) Metabolite Biomarker, Normalized (AID 2283713; active = hit-call score of the fitted dose curve at least 0.9, where 1 is the maximum; inactive = score below 0.9). Put shortly:
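UPLC-HRMS read-out: endogenous cystine peak area in spent medium, normalized to isotope-labeled internal standard and to median of 0.1% DMSO controls. Pluripotent H9 cells, 72h exposure, daily medium/compound replenishment; medium from last 24h sampled.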

Experiment [9] can be described thus: CEETOX_H295R_MTT_cell_viability: Viability Assessment in the CeeTox HT-H295R MTT Assay (AID 2283718; active = hit-call score of the fitted dose curve at least 0.9, where 1 is the maximum; inactive = score below 0.9;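 for AC50: curve fitted both ways so AC50 may mark viability loss or gain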). Put shortly:
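MTT reduction (0.5 mg/ml, 4 h at 37 C; absorbance at 570 and 650 nm) gave viability as background-corrected percent change versus controls. H295R cells had 48 h forskolin (10 uM) prestimulation, then 48 h chemical exposure at 0.1% DMSO.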

Experiment [10] is described as follows: Tanguay_ZF_120hpf_ActivityScore_legacy: (Legacy) Oregon State University Tanguay Lab 120 Hour Post-fertilization zebrafish Assay Score for Activity (AID 2283742).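 For AC50: dechorionated Tropical 5D wild-type zebrafish embryos held singly per well.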 Put shortly: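 Binary scoring of mortality and morphology by brightfield at 24 and 120 hpf, summarised into one activity score from 18 components relative to DMSO. Wild-type Tropical 5D zebrafish, chorion removed at 4 hpf, static exposure 6–120 hpf, 28 °C.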

Read-out in experiment [11]: Broad substrate specificity ATP-binding cassette transporter ABCG2 (Homo sapiens) (UniProt Q9UNQ0)
The experiment is described as follows: CLD_ABCG2_48hr: CellzDirect (CLD) Gene Expression Assay for ABC Transporter (ABCG2) at 48 hours (AID 2283704). Put shortly:
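ABCG2 transcript measured at 48 h by quantitative nuclease protection (chemiluminescent) and fitted for increase relative to 0.2% DMSO. Hepatocyte cultures from separate donors got fresh compound daily over two days; morphology annotated cytotoxicity.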

The nature of experiment [12]: CLD_ACTIN_48hr: CellzDirect (CLD) Gene Expression Assay for Baseline Control (Actin) at 48 hours (AID 2283702). Put shortly:
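Background-control actin mRNA read by qNPA chemiluminescence at 48 h. Human hepatocyte cultures from two donors received fresh multi-concentration chemical doses daily for two days; 0.2% DMSO served as vehicle baseline.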

Experiment [13] deals with Thyroperoxidase (TPO), gene 445522. The experiment can be described thus: CCTE_Simmons_GUA_TPO: CCTE's Guaiacol Assay for Thyroperoxidase (TPO) Inhibition, Simmons Lab (AID 2283750). Put shortly: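 Porcine thyroid microsomes (25 ug) in 200mM potassium phosphate, preincubated 30 s at 37C with compound (8 concentrations, 5 nM–87.5 uM) and 35mM guaiacol; 1mM H2O2 starts reaction. Absorbance change at 450nm over first 80 s; loss of signal versus DMSO, three replicates.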

Read-out in experiment [14]: alkyl and aryl transferase (GSTA2), GSTA2 (gene 2939)
The experiment can be described thus: CLD_GSTA2_48hr: CellzDirect (CLD) Gene Expression Assay for alkyl and aryl transferase (GSTA2) at 48 hours (AID 2283708).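 Note: active means mRNA induction above DMSO vehicle baseline.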 Put shortly:
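GSTA2 mRNA quantified by qNPA chemiluminescence in human primary hepatocyte lysates after 48 h of daily fresh chemical dosing. Increases fitted against 0.2% DMSO vehicle baseline; cytotoxicity from morphology annotated yes/no.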

Sequence of Broad substrate specificity ATP-binding cassette transporter ABCG2 (Homo sapiens) (Q9UNQ0 whole entry, looked up): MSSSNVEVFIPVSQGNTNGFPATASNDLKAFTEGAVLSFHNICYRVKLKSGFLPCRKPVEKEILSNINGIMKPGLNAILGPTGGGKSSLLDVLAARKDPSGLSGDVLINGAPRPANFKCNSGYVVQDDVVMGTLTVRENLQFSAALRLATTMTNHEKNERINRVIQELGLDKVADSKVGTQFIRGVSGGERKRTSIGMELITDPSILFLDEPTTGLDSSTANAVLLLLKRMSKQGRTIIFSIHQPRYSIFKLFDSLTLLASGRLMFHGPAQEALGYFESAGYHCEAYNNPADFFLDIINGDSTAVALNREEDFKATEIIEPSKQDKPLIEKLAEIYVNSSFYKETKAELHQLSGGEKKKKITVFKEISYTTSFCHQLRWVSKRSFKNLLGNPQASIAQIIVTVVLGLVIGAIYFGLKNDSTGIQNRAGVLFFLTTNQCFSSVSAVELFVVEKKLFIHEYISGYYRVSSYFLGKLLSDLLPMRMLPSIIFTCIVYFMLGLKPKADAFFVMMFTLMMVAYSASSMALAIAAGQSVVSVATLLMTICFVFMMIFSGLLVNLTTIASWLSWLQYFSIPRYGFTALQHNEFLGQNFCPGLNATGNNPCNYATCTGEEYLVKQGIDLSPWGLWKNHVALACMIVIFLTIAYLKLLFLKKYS

With `CC1(C)C(C=C(Cl)Cl)C1C(=O)OC(C#N)c1cccc(Oc2ccccc2)c1` (configuration not stated), the AC50 – broadly, the concentration at which the activity in the assay is half-maximal – is 6.46 µM (active) in experiment [1], 14.6 µM (active) in experiment [3], 6.03 µM (active) in [5] and 1.14 µM (active) in experiment [10]. Further, the call in experiment [2], in experiment [4], in experiment [6], in experiment [7], in experiment [8] and in experiment [9] was inactive.
`O=c1n(Cl)c(=O)n(Cl)c(=O)n1Cl`: the result in experiment [1], in experiment [2], in experiment [3], in [11], in experiment [4] and in [10] was inactive.
For `CCCC(=NOCC)C1=C(O)CC(CC(C)SCC)CC1=O` (configuration not stated), the result in experiment [1], in experiment [2], in [12], in experiment [3], in [4] and in experiment [9] was inactive. In experiment [10], the outcome was inactive.
For the compound `CCOc1nc(F)cc2nc(S(=O)(=O)Nc3c(Cl)cccc3Cl)nn12`, the AC50 in experiment [1] is 7.88 µM (active); in [7] it was 0.007 µM (active); in experiment [8], 0.0249 µM (active); in experiment [13], 55 µM (active). The compound was classed as inactive in experiment [2], in [3], in [4], in [5] and in [10].
As for `Cc1nc(N(C)C)nc(OC(=O)N(C)C)c1C`, the AC50 in experiment [1] was 5.26 µM (active); in experiment [3], 3.27 µM (active). The result in [2], in experiment [12], in [4], in experiment [9] and in [10] was inactive.
In the case of `COP(=S)(OC)SCn1nnc2ccccc2c1=O`, the AC50 in experiment [1] is 4.19 µM (active); in experiment [3], 0.409 µM (active); in experiment [4], 1.36 µM (active); in experiment [5], 6.38 µM (active); in [13], 49.6 µM (active). For the same compound, the outcome in experiment [2], in experiment [11], in experiment [6], in experiment [9] and in experiment [10] was inactive.
`CO/N=C(/C1=NOCCO1)c1ccccc1Oc1ncnc(Oc2ccccc2Cl)c1F`: the AC50 in experiment [1] was 1.89 µM (active); in experiment [4], 32.4 µM (active); in experiment [7], 24 µM (active); in experiment [8], 9.72 µM (active); in experiment [10], 3.17 µM (active). The outcome in experiment [2], in experiment [12], in experiment [3], in [11], in [5] and in experiment [6] was inactive.
Regarding `COC(=O)c1c(C(F)F)nc(C(F)(F)F)c(C2=NCCS2)c1CC(C)C`, the AC50 was 0.378 µM (active) in experiment [1]; 1.66 µM (active) in experiment [3]; 8.66 µM (active) in experiment [4]; 1.7 µM (active) in experiment [6]; 38.8 µM (active) in experiment [9]. In addition, the call in experiment [2], in experiment [11] and in [10] was inactive.
Take `COP(=O)(OC)O/C(C)=C/C(=O)N(C)C`: the compound was called inactive in experiment [1], in [2], in experiment [3], in experiment [11] and in [10].
As to `CCCCC(C#N)(Cn1cncn1)c1ccc(Cl)cc1` (configuration not stated), the AC50 was 4.45 µM (active) in experiment [1], 11.7 µM (active) in experiment [3], 35.1 µM (active) in experiment [4] and 76 µM (active) in experiment [7]. Moreover, the compound was called inactive in experiment [2], in experiment [11], in [8], in experiment [9] and in experiment [10].
Take `N#Cc1c(Cl)cccc1Cl`: the AC50 in experiment [1] was 1.44 µM (active). For the same compound, the result in [2], in [12], in experiment [11], in experiment [4], in experiment [14] and in experiment [5] was inactive. Moreover, the compound was classed as inactive in experiment [6], in experiment [9] and in [10].
Regarding `Cc1c(COC(=O)[C@@H]2[C@H](/C=C(\Cl)C(F)(F)F)C2(C)C)cccc1-c1ccccc1`, the figures for the AC50 in experiment [1] and in [4] were 3.39 µM (active) and 20 µM (active), respectively. For the same compound, the compound was called inactive in experiment [2], in experiment [3], in experiment [11], in experiment [5], in experiment [9] and in experiment [10].
With `COC(=O)NS(=O)(=O)c1ccc(N)cc1`, the outcome in experiment [1], in experiment [2], in experiment [12], in experiment [3], in experiment [4] and in [6] was inactive. In addition, the result in experiment [10] was inactive. The AC50 in experiment [13] was 136 µM (active).
Turning to `CC1(C)C(C(=O)OC(C#N)c2cccc(Oc3ccccc3)c2)C1(C)C` (configuration not stated), the AC50 in experiment [1] is 4.06 µM (active). For the same compound, the outcome in experiment [2], in [3], in [11], in experiment [4], in [6] and in experiment [10] was inactive.
As to `CCN(CC)C(=O)C(C)Oc1cccc2ccccc12` (configuration not stated), the AC50 in experiment [1] was 6.33 µM (active); in experiment [3] it was 5.76 µM (active); in experiment [4], 27.9 µM (active); in [5] it was 3.1 µM (active); in [7], 50 µM (active); in experiment [8], 5.52 µM (active). In addition, the result in experiment [2], in experiment [9] and in [10] was inactive.
On to `CCOc1cc(C(C)(C)C)ccc1C1COC(c2c(F)cccc2F)=N1` (configuration not stated), for which the AC50 in experiment [1] is 2.11 µM (active); in experiment [3] it was 20 µM (active); in [4] it was 30.3 µM (active). Also, the result in [2], in experiment [11], in experiment [5], in experiment [9] and in experiment [10] was inactive.
